# Values joined by “and” are separate entries in the source; they are usually repeats but may differ in a detail not shown here. Equal values may be shown once. The campaign covered roughly 2,100 compounds. About 30 (1%) were called active.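 The calls were made as follows: active = compounds whose mean binding response over two repeats is below 75% of the DMSO control; inactive = the rest.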 The list is a sample of the results.
# Biological target: Desmoglein-3 (Homo sapiens) (UniProt P32926)
# Assay: blockers of pemphigus antibody–desmoglein-3 interaction – biochemical, cherry pick 1, bead-based, flow cytometry, confirmation (AID 588466);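 also: 100% = 2% DMSO vehicle and 0% = excess soluble DSG3 blocking control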
# Settings: Protein G beads with DSG3, scFv-GFP binding, at 10 µM, hits give low values
# Chain of Desmoglein-3 (Homo sapiens) (P32926 whole entry, looked up): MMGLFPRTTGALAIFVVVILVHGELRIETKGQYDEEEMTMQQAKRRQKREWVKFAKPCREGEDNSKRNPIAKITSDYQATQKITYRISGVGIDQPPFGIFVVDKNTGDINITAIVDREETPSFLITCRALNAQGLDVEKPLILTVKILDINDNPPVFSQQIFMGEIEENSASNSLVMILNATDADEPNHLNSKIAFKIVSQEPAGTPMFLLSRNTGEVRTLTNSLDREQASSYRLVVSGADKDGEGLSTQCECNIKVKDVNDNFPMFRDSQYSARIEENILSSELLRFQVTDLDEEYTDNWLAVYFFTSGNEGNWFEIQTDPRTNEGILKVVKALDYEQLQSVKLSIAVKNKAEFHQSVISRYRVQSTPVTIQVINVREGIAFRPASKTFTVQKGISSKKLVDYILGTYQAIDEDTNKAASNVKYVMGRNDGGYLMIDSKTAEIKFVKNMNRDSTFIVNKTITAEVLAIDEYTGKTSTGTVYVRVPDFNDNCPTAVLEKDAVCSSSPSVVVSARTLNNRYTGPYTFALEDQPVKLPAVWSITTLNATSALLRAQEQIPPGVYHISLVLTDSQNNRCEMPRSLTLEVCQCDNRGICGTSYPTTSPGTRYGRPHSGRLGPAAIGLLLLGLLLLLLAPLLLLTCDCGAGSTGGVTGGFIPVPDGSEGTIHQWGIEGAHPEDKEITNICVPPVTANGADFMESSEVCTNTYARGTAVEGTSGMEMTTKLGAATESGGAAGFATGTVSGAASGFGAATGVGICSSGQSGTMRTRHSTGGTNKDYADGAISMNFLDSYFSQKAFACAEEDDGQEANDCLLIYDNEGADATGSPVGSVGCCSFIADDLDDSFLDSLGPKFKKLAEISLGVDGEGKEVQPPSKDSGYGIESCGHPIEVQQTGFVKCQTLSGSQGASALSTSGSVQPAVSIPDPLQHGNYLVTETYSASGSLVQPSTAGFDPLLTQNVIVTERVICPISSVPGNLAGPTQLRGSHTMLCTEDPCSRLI
row,Structure (SMILES),binding response (% of DMSO)
1,CCOC(=O)c1c(S(=O)(=O)NCC(C)c2ccccc2)c(C)n(C)c1C (stereo unspecified),97.9% (inactive)
2,O=C(NCc1ccccc1)C1CCN(S(=O)(=O)c2cccc3cccnc23)CC1,109% (inactive) and 103% (inactive)
3,O=C(CSc1n[nH]c(-c2ccco2)n1)Nc1ccccc1Cl,101% (inactive)
4,CN1CCN(Cc2nc3ccccc3c(=O)n2Cc2nc(-c3ccc([N+](=O)[O-])cc3)cs2)CC1,103% (inactive)
5,CN(C)c1nc(N)ncc1-c1ccc(Oc2ccccc2)cc1,83.8% (inactive)
6,COc1ccc(Cl)c(NC(=O)NCCN2CCN(c3ccccc3)CC2)c1,67.9% (active)
7,O=C(CCCCCCN1C(=O)c2ccccc2C1=O)NC1CCCCC1,105% (inactive)
8,O=C1c2ccc(-c3ccc(F)cc3OCc3ccccc3)cc2S(=O)(=O)c2cccc(C(=O)N3CCN(c4ncc(Br)cn4)CC3)c21,84.2% (inactive)
9,CCCCN(CCCC)C(=O)c1cc(Cl)ccc1[N+](=O)[O-],98.8% (inactive)
10,O=C(Nc1cc(Cl)ccc1-n1cncn1)c1cn2ccccc2n1,111% (inactive)
11,COc1ccc(CNC(=O)C(C)n2nc(C)c3c(C)n(-c4ccccc4)nc3c2=O)c(OC)c1 (stereo unspecified),95.7% (inactive)
12,COc1cccc(-c2nc(NCc3ccco3)c3ccccc3n2)c1O,89.5% (inactive)
13,CC(=O)N1C(=O)/C(=C2\SC(=S)N(c3c(C)n(C)n(-c4ccccc4)c3=O)C2=O)c2ccccc21,87.6% (inactive)
14,COc1cc(CN2CCC(n3nccc3NC(=O)C3CC3)CC2)cc(OC)c1,104% (inactive)
15,Cc1cc2ccccc2n1CCNC(=O)c1ccc(S(=O)(=O)N2CCCCC2)cc1,94.7% (inactive)
16,COc1ccccc1CN(C)C[C@@H]1OCc2cnnn2CCCC(=O)N([C@@H](C)CO)C[C@H]1C,96.2% (inactive)
17,Cc1ccc([C@H]2C[C@H](n3cc(C4CC4)nn3)[C@@H](O)CN2Cc2cccs2)cc1,119% (inactive)
18,COc1ccc(NC(=O)c2cc(-c3ccco3)nc3ccccc23)cc1,74.5% (inactive)
19,Cc1ccc(NS(=O)(=O)c2ccc3c(c2)n(C)c(=O)n3C)cc1,100% (inactive)
20,COc1ccc(C2=Nn3c(nnc3-c3ccccc3Cl)SC2)cc1OC1CCOC1 (stereo unspecified),91.3% (inactive)
21,Cc1ccc(NC(=O)Nc2ccc3c(c2)OCO3)nc1,101% (inactive)
22,O=S(=O)(NCCOc1ccccc1F)c1ccc(Cl)cc1F,102% (inactive)
23,Cc1ccc(Sc2ncccc2COC(=O)Nc2c(C)cccc2C)cc1,96.3% (inactive)
24,CCOC(=O)C1=C(O)/C(=C/c2ccc(-c3ccccc3C(=O)O)o2)SC1=Nc1ccc(C)cc1,108% (inactive)
25,CN(c1ccccc1)S(=O)(=O)c1cccc(NC(=O)C2=NNC(=O)CC2)c1,98.4% (inactive)
26,C=CCNc1nc(-c2cccc(OC)c2O)nc2ccccc12,92.4% (inactive)
